Assay outcomes deposited in PubChem by National Center for Advancing Translational Sciences (NCATS).
Rows were chosen to be rich in hits. Some 12% of all compounds tested hit in one or more screens of this group.
SARS PLpro yeast = blocks SARS-CoV papain-like protease in a yeast assay | 330,000 compounds, 0.19% hits | AID 485353 | S. cerevisiae expressing SARS-CoV PLpro, growth rescue | Potency, µM (top dose mostly 32.9 µM), hits mostly activators; calls by dose curve; note: nearly all actives have a fitted effect of over 55% in size
Pf growth 48h = inhibits P. falciparum growth in the first generation, 48 h; P. falciparum luciferase growth in erythrocytes, 48 h; Potency, µM (doses to about 28.7 µM), actives largely listed as inhibitors; 310,000 compounds, 5.9% hits
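Firefly luciferase activity from engineered P. falciparum reports growth; inhibitors lower the luminescent signal. Cultures contained 2% hematocrit erythrocytes at 0.1% final parasitemia.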
Sm TGR block = inhibitors of Schistosoma mansoni thioredoxin glutathione reductase; Potency, µM (titrated, usually from 114 µM), actives largely listed as inhibitors; 360,000 compounds, 3% hits; Q962Y6; purified TGR, DTNB reduction, TNB absorbance 405 nm; note: nearly all actives have a fitted effect of over 60% in size
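Kinetic colorimetric format: TGR-catalysed, NADPH-driven DTNB reduction monitored via TNB absorbance. Enzyme dispensed at 20 nM; compound exposure 15 min at room temperature before reaction start.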
Pf growth 96h = P. falciparum growth inhibition at 96 hours. P. falciparum luciferase reporter growth, 96 h. Potency, µM (highest dose often 28.7 µM), usual class: inhibitors. 320,000 compounds, 6.9% hits. AID 504834
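Readout is luminescence from an integrated firefly luciferase in P. falciparum. Red cells, 2% hematocrit and 0.05% parasitemia final, were cultured with compound through two parasite generations (96 hours) at 37 C, 5% CO2.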
Of the large screens only hits and unclear results are named; the others gave an inactive call. Unless noted, calls come from the whole dose curve; as a rule, active = well fitted curve in the direction sought with a large enough effect; inconclusive = small, poorly fitted or top-dose-only effect, or another doubt; inactive = no such curve, though single readings can be large; an effect the other way counts as inactive or inconclusive.

O=C(Nc1ccccc1-c1ccccc1)c1ccc(NC(=O)c2ccco2)cc1	Pf growth 48h 12µM (no result: Pf growth 96h)
CCN(CC)CCCn1c2c(c(SCC(=O)Nc3ccccc3Cl)nc1=O)CCC2	Pf growth 48h inconclusive
c1ccc2c(c1)OCC(CNCC1COc3ccccc3O1)O2 (configuration not stated)	Pf growth 96h 0.21µM
COc1ccc(C2c3ccc4ccccc4c3Oc3ncn(CCN(C)C)c(=N)c32)cc1 (configuration not stated)	Pf growth 48h 2.3µM, Pf growth 96h inconclusive
CCCNC(=O)C(C)n1c2ccccc2c2nc(=O)cc(C)n21 (configuration not stated)	none (no result: Pf growth 48h)
Cc1cc(Cl)c2oc(C(=O)N(C)CCCCN3CCOCC3)c(C)c2c1	Pf growth 96h inconclusive
O=C(NCc1ccco1)C1CCN(c2nc3ccccc3n2Cc2ccccc2F)CC1	Sm TGR block 44.7µM (no result: Pf growth 48h)
CC1CC(C)CN(C(=O)c2ccc(CSc3nc4ccncc4[nH]3)cc2)C1 (configuration not stated)	none
O=C1c2cccc3c([N+](=O)[O-])ccc(c23)C(=O)N1O	none
Cc1ccc(S(=O)(=O)/N=C2/C=C(Sc3ncn[nH]3)C(=O)c3ccccc32)cc1	Pf growth 48h 1.47µM, Sm TGR block 0.316µM
CCN(CC)CCNC(=O)c1ccc(NC(=O)/C=C/c2cc(OC)c(OC)c(OC)c2)cc1	Pf growth 48h 5.22µM, Pf growth 96h inconclusive
Cc1ccc(-c2nn(-c3ccccc3)cc2C2SCC(=O)N2Cc2ccccc2)o1 (configuration not stated)	Pf growth 48h 10µM, Sm TGR block 11µM
COc1ccc(N=C2SCC(=O)N2c2ccc(OC)cc2)cc1	Pf growth 96h inconclusive (no result: Pf growth 48h)
COc1cccc(-c2c(NC(=O)c3ccco3)oc3ccc(Cl)cc3c2=O)c1	none
CCOC(=O)c1nc(Nc2ccc(Cl)cc2)c2c(C)noc2n1	none (no result: SARS PLpro yeast, Pf growth 48h, Pf growth 96h)
O=C(Cc1ccc2c(c1)CCCC2)Nc1ccccc1Br	Pf growth 48h 3.7µM, Pf growth 96h 2.6µM
CCCS(=O)(=O)N1CCC(C(=O)NCCCOCC)CC1	Pf growth 96h 15µM
COc1cc(NC(=O)C2CCCN(S(=O)(=O)c3ccc4c(c3)CCCN4C(C)=O)C2)cc(OC)c1 (configuration not stated)	Pf growth 48h inconclusive
O=C(c1nc[nH]c1C(=O)N1CCc2ccccc2C1)N1CCc2ccccc2C1	none
COc1ccc2c(C=O)c[nH]c2c1	Pf growth 96h 8.3µM
COc1ccc(S(=O)(=O)N2CCN(C(=O)c3ccc(NC(C)=O)cc3)CC2)cc1	Pf growth 48h inconclusive, Sm TGR block inconclusive
C=Cc1ccc(Cn2c(C(=O)O)c(CNCCc3ccco3)c3ccc(C)cc32)cc1	Sm TGR block 22µM (no result: SARS PLpro yeast, Pf growth 48h, Pf growth 96h)
CS(=O)(=O)Cc1cc(N2CCCC2)nc(-c2ccccc2)n1	none
CCOC(=O)C1=C(C)OC(N)=C(C#N)C1c1ccc(OC)c(C)c1OC (configuration not stated)	Sm TGR block inconclusive, Pf growth 96h inconclusive
Cc1cccc(CN2C(=O)N/C(=C/c3ccc(C)s3)C2=O)c1	Pf growth 96h 3.3µM (no result: Pf growth 48h)
O=P(O)(O)OP(=O)(O)O	Pf growth 48h 3.79µM, Pf growth 96h inconclusive (no result: SARS PLpro yeast, Sm TGR block)
O=C(c1cc2ccccc2cc1O)N1CCN(c2ccccn2)CC1	Pf growth 48h inconclusive, Pf growth 96h inconclusive
CCCN(CCC)S(=O)(=O)c1cccc(-c2csc(C)n2)c1	Pf growth 48h 10µM, Pf growth 96h inconclusive
COc1cc2c(cc1OC)CN(C(=O)c1ccccc1C(=O)O)CC2	Sm TGR block 79.4µM
Cn1c(C(=O)NCCCN2CCOCC2)cc2c(=O)n(C)c3ccccc3c21	none (no result: Pf growth 48h)
COc1ccc([N+](=O)[O-])cc1-c1[nH]c(-c2ccc(C(=O)O)cc2)nc1-c1ccccc1	Pf growth 48h 8.28µM, Pf growth 96h inconclusive
CCC[C@@H]1O[C@@H]2C[C@@H]3[C@H]4CCC5=CC(=O)C=C[C@@]5(C)[C@H]4[C@H](O)C[C@@]3(C)[C@@]2(C(=O)CO)O1	Pf growth 48h 11µM, Pf growth 96h 4.8µM (no result: SARS PLpro yeast, Sm TGR block)
Cc1ccc(NC(=O)CSc2nc3nc(C)c(Cc4ccccc4)c(C)n3n2)cc1	none (no result: SARS PLpro yeast, Pf growth 48h, Pf growth 96h)
O=c1ccc(-c2ccccc2)nn1Cc1ccccc1F	Pf growth 96h 13µM
COc1ccc(C(=O)NCC(=O)OCc2c(Cl)cccc2Cl)cc1OC	Pf growth 48h inconclusive
Cc1ccc(CNC(=O)CCC(=O)n2ncc3cc(C)ccc32)cc1	Pf growth 48h inconclusive
COc1cccc2sc(Nc3nnc(-c4ccc(F)cc4)o3)nc12	Pf growth 48h 12µM, Pf growth 96h 1.9µM
CCCCc1nc2ccccc2[nH]1	none
c1cncc(C(c2nnnn2C2CCCCC2)N2CCCCC2)c1 (configuration not stated)	Pf growth 48h 15µM
O=C(NC1CCCCC1)C(c1cccs1)N(C(=O)Cc1c[nH]c2ccccc12)c1ccc(F)cc1 (configuration not stated)	Pf growth 96h inconclusive
Cn1c2cc(B(O)O)sc2c2cnn(Cc3c(F)cccc3Cl)c(=O)c21	Pf growth 48h 13.1µM, Pf growth 96h 10.4µM
NS(=O)(=O)c1ccc(CNC(=O)CNC(=O)c2ccc(F)cc2)cc1	none
Cc1ccccc1OCC(=O)OCc1cc(=O)n2nc(C3CC3)sc2n1	none (no result: SARS PLpro yeast, Pf growth 48h, Pf growth 96h)
CCCSCCCNC(=O)c1cc2n(n1)CCCN(Cc1ccc(C)cc1)C2=O	none (no result: SARS PLpro yeast, Pf growth 48h, Pf growth 96h)
O=C(Nc1ccc(-c2nc3ccccc3o2)cc1)c1ccc2c(c1)OCO2	Pf growth 48h inconclusive, Pf growth 96h inconclusive (no result: SARS PLpro yeast)
CN(C)C(CNC(=O)c1ccc(C(F)(F)F)cc1)c1ccco1 (configuration not stated)	none
Oc1ccc(/C=N/N2CCCCC2)cc1O	Sm TGR block 2.82µM
CCC(=O)N1c2ccc(S(=O)(=O)CCC(=O)N3CCN(c4cc(C)ccc4C)CC3)cc2CC1C (configuration not stated)	none (no result: SARS PLpro yeast, Pf growth 48h, Pf growth 96h)
Cc1ccc(C)n1-c1ccc(C(=O)Nc2ccccc2F)cc1	Sm TGR block 50µM
CCN1C(=O)[C@H]2[C@@H](c3ccc(C)cc3)N3C(=O)N(c4ccc(OC)cc4)C(=O)[C@@]3(CC)[C@H]2C1=O	none
CCN1CCN(c2ccc(S(=O)(=O)N3CCCCC3)cc2NC(=O)COc2ccc(F)cc2Cl)CC1	Pf growth 48h 7.4µM, Pf growth 96h inconclusive
Nc1cc(S(=O)(=O)Nc2ccc(Cl)cc2)ccc1N1CCOCC1	none
CC1Cc2cc(S(=O)(=O)CCC(=O)N3CCN(c4ccccc4)CC3)ccc2N1C(=O)C1CC1 (configuration not stated)	Pf growth 96h 9.3µM
CCOc1ccc(N(CC(=O)NC2CCCCC2)C(=O)CCC(=O)Nc2nccs2)cc1	Pf growth 48h 7.38µM
COc1ccccc1N1C(N)=NC(N)=NC12CCCCC2	Pf growth 48h inconclusive, Pf growth 96h 13µM
Cn1ncc(Br)c1C(=O)NC1CCCCCCC1	Pf growth 96h inconclusive
